# Pol iota inh = DNA polymerase iota (human) inhibition. Potency, µM (doses to about 115 µM), for inactives: at the top dose activity, negative = inhibition, usual class: inhibitors. Pol iota fluorescent replication assay, 10 min. 390,000 compounds, 1% hits
# Target sequence (Q9UNA4 whole entry, looked up): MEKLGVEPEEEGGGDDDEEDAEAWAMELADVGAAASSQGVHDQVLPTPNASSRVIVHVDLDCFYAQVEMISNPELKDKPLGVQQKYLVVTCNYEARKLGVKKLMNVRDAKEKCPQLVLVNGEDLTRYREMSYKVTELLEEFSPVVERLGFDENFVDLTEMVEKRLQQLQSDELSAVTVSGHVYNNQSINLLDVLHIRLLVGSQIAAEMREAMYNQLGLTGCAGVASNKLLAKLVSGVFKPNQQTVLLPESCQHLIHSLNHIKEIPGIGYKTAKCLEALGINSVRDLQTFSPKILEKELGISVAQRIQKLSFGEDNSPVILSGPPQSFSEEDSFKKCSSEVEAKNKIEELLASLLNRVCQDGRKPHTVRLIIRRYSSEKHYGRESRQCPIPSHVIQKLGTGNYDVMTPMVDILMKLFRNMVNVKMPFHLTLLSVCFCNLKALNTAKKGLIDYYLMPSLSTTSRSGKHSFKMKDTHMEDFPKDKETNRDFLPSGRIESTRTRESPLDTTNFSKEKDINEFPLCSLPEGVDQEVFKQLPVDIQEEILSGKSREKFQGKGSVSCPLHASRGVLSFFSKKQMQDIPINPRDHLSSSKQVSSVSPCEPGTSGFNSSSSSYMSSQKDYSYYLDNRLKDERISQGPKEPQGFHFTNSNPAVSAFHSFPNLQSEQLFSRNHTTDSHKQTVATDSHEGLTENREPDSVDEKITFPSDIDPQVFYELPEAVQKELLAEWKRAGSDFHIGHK
#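 Pol iota at 10 nM preincubated 15 min with compounds at room temperature; reaction started with fluorescent substrate, 50 nM final. Fluorescence read kinetically at 0 and 10 min; buffer-only wells as negative control.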
# Pol eta inh-1 = blocks human DNA polymerase eta activity; Q9Y253; 390,000 compounds, 1.2% hits; recombinant Pol eta, fluorescent DNA replication assay; Potency, µM (titrated, usually from 114 µM), without a hit: top-dose activity change, negative = inhibition, actives largely listed as inhibitors; further: on the % scale 0 is the no-effect control and ±100 the full control effect
#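 Fluorescent replication assay: 50 nM final substrate added after a 15 min room-temperature compound preincubation with 10 nM enzyme. Signal taken at 0 min and again at 10 min.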
# FEN1 inh-1 = human FEN1 inhibition; P39748; Recombinant FEN1 flap cleavage, fluorescence, 15 min; Potency, µM (highest dose often 114 µM), for the others: at the highest dose activity change, negative = inhibition, usual class: inhibitors; AID 588795; 390,000 compounds, 0.35% hits; further: on the % scale 0 is the no-effect control and ±100 the full control effect; nearly all actives have a fitted effect of over 65% in size
#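 Concentration–response screening of FEN1 (10 nM): 15 min compound preincubation at room temperature, reaction started with 50 nM substrate and read at 0 and 15 min. Corrected, normalized data were fitted by a four-parameter Hill equation.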
# Pol kappa inh-1 = inhibitors of human DNA polymerase kappa. Q9UBT6. purified Pol kappa, fluorescent DNA synthesis assay, 10 min. Potency, µM (doses to about 107 µM), inactives show top-dose activity, negative = inhibition, most hits filed as inhibitors. 400,000 compounds, 0.53% hits. AID 588579; further: on the % scale 0 is the no-effect control and ±100 the full control effect
#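 Pol kappa 10 nM + cpd, 15 min RT; start w/ substrate 50 nM final; fluorescence kinetic read, 0 and 10 min. Neg ctrl: buffer, no enzyme.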
# POLB inh = DNA polymerase beta (human) inhibition; P06746; Pol beta primer extension/strand displacement, fluorescence kinetic; Potency, µM (highest dose often 114 µM), without a hit: at the top dose activity change, negative = inhibition, actives largely listed as inhibitors; 340,000 compounds, 1.3% hits; AID 485314; further: on the % scale 0 is the no-effect control and ±100 the full control effect
#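 Pol beta (10 nM) was preincubated with compound for 15 min at room temperature. The reaction was then started with 50 nM substrate and read immediately and after a further 10 min at room temperature.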
# WRN helicase inh = WRN helicase (human) inhibition; Q14191; WRN helicase unwinding, fluorescent forked duplex, kinetic; Potency, µM (titrated, usually from 114 µM), for the others: at the highest dose activity change, negative = inhibition, most hits filed as inhibitors; 360,000 compounds, 0.46% hits; AID 651768; further: on the % scale 0 is the no-effect control and ±100 the full control effect; nearly all actives have a fitted effect of over 55% in size
#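 WRN at 20 nM final preincubated with compound 15 min at room temperature; reaction started with 100 nM fluorophore/quencher forked duplex oligonucleotide and 2 mM ATP final. Unwinding followed kinetically by red fluorescence (ex 525, em 598 nm).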
# TbPGK inh = blocks T. brucei phosphoglycerate kinase | shares compounds with Pol kappa inh-1 | TbPGK coupled GAPDH assay, Kinase-Glo luminescence | Potency, µM (top dose mostly 57.5 µM), inactives show at the highest dose activity change, negative = inhibition, usual class: inhibitors | 500 compounds, 79% hits; further: on the % scale 0 is the no-effect control and ±100 the full control effect; nearly all actives have a fitted effect of over 65% in size
# Pol iota confirm = Confirm cherry-picked inhibitors of human polymerase iota; shares compounds with Pol kappa inh-1; 1,500 compounds, 77% hits; Potency, µM, actives largely listed as inhibitors; Pol iota primer extension, TAMRA/BHQ fluorescence
# Pol kappa inh-2 = Pol kappa (human) inhibition, cherry-pick confirmation | shares compounds with Pol eta inh-1 | Potency, µM, most hits filed as inhibitors | 920 compounds, 76% hits | purified Pol-kappa, fluorescent strand-displacement substrate
# Pol eta inh-2 = Pol eta (human) inhibition, cherry-pick confirmation; Potency, µM, actives largely listed as inhibitors; Pol eta primer extension, TAMRA/BHQ fluorescence, 10 min; 2,600 compounds, 64% hits; shares compounds with Pol eta inh-1; AID 720502
# FEN1 inh-2 = confirmation of human FEN1 inhibitors | shares compounds with FEN1 inh-1 | FEN1 flap cleavage, TAMRA/BHQ2 fluorogenic DNA substrate | Potency, µM, most hits filed as inhibitors | 880 compounds, 79% hits | AID 720498; further: nearly all actives have a fitted effect of over 60% in size
# * hit, by the source's call; ? = inconclusive; / = no result given; [ ] = dose if it differs, or a comment. Hits are enriched below; roughly 2.4% of the tested compounds scored in any of these assays. The call rests on the fitted dose curve; in most records, active means well fitted curve in the direction sought with a large enough effect; inconclusive means small, poorly fitted or top-dose-only effect, or another doubt; inactive means no such curve, though single readings can be large; an effect the other way counts as inactive or inconclusive. Potency means the concentration at half of the fitted maximal effect.
SMILES,Pol iota inh,Pol eta inh-1,FEN1 inh-1,Pol kappa inh-1,POLB inh,WRN helicase inh,Pol iota confirm,Pol eta inh-2,FEN1 inh-2,others
COc1ccc(-c2csc(/C(C#N)=C\c3ccc(O)c([N+](=O)[O-])c3)n2)cc1OC,-8%,8%,-32%,-9%,-11%,?,/,/,/,
COc1ccc(NC(=O)c2cn(CC(C)C)c(=O)c3cc(OC)c(OC)cc23)cc1Cl,-3%,-12%,-21%,-9%,31%,/,/,/,/,
COc1cccc(-n2c(SCc3cc(=O)oc4cc(O)c(O)cc34)nc3ccccc3c2=O)c1,7.9µM*,3.2µM*,50µM*,32µM*,3.2µM*,28µM*,7.5*,12*,27*,
CC(=O)c1ccc(S(=O)(=O)N2CCN(c3nc(-c4ccccc4)nc4ccccc34)CC2)cc1,-1%,/,11%,-18%,/,/,/,/,/,
CCOC(=O)c1nn(-c2ccccc2)c(=O)c2c(N)scc12,?,?,-20%,-1%,-8%,?,/,/,/,
CN(C)S(=O)(=O)c1cccc(NC(=S)N/N=C/c2ccc(O)c(O)c2O)c1,?,?,20µM*,?,-11%,28µM*,13*,19*,8.5*,
COc1ccc(Cn2c(C)nc3c(c2=O)c2nc4ccccc4nc2n3Cc2ccco2)cc1,3.2µM*,8.9µM*,40µM*,35µM*,/,8.4µM*,13*,30*,?,
Cc1ccc(NC(=O)CN2C(=O)N/C(=C\c3cccn3-c3cccc(C(=O)O)c3)C2=O)cc1,14µM*,3.5µM*,79µM*,45µM*,4µM*,28µM*,19*,27*,76*,TbPGK inh=15µM*;Pol kappa inh-2=42*
Nc1cccc2cc(S(=O)(=O)O)ccc12,4µM*,4µM*,8.9µM*,10µM*,/,?,75*,27*,67*,Pol kappa inh-2=19*
COc1cc(/C=C2\SC(=O)N(CC(=O)Nc3cccc(C)c3)C2=O)cc([N+](=O)[O-])c1O,?,22µM*,?,-17%,8%,?,75*,48*,76*,TbPGK inh=?
CCCCCCCCCCCCCCCCOCC(CO)OC(C)=O (configuration not stated),/,/,/,4%[19.4 µM],/,/,/,/,/,
O=C(O)COc1ccccc1C=NNc1ccc([N+](=O)[O-])cc1S(=O)(=O)Nc1ccc(Cl)cc1,?,22µM*,-15%,-34%,/,?,84*,48*,76*,Pol kappa inh-2=?
O=C1NN(c2ccccc2)C(=O)/C1=C/c1ccc(Sc2ccc(Cl)cc2)o1,7.9µM*,/,-16%,50µM*,?,?,?,30*,/,
CC(=O)Nc1sc2c(c1-c1nc3ccccc3s1)CN(C(C)C)CC2,13µM*,?,6.3µM*,50µM*,/,/,24*,/,11*,Pol kappa inh-2=17*
COc1ccc(C2CC(=O)Nc3c2c(=O)nc2c(C)cccn32)cc1 (configuration not stated),19%,-8%,-5%,-4%,1%,/,/,/,/,
CC(=O)Nc1sc2c(c1-c1nc3ccccc3s1)CCCN(C(C)C)C2,/,/,/,/,/,/,53*,/,7.6*,Pol kappa inh-2=12*
CC1CCCCC1NC(=O)Cn1cnc2sccc2c1=O (configuration not stated),28%,-16%,31%,8%,/,-6%,/,/,/,
CCc1nc2c(OCc3ccc(Cl)cc3)cccn2c1N(C)C(=O)c1ccncc1,/,/,/,/,/,1%,/,/,/,
COc1ccc2nc(C)cc(Nc3ccc(C(=O)O)cc3)c2c1,-5%,-5%,11%,-3%,-3%,1%,/,/,/,
NS(=O)(=O)c1ccc(NC(=O)COC(=O)CCCN2C(=O)c3cccc4cccc(c34)C2=O)cc1,90%,-16%,2%,-3%,/,-13%,/,/,/,
CC(=O)NC12CC3CC(C1)CC(C(=O)OCC(=O)Nc1ncc(Cl)c(C)c1Cl)(C3)C2,?,?,-11%,-35%,?,?,/,?,/,
COc1ccc(-c2noc(-c3ccc(NCC4CCCO4)c([N+](=O)[O-])c3)n2)cc1 (configuration not stated),11%,-6%,-3%,-3%,0%,/,/,/,/,
O=C1/C(=C\c2c(NCCOCCO)nc3ccccn3c2=O)SC(=S)N1Cc1ccco1,?,79µM*,?,?,18µM*,22µM*,?,/,85*,
O=c1c2cc(O)c(O)cc2oc2cc(O)c(C3OC(CO)C(O)C(O)C3O)c(O)c12 (configuration not stated),?,8.9µM*,-17%,4µM*,/,-17%,15*,19*,?,Pol kappa inh-2=7.5*
COc1ccc(NC(=O)C2CCN(S(=O)(=O)c3c(C)noc3/C=C/c3ccco3)CC2)cc1,?,32µM*,6%,?,25µM*,/,24*,27*,/,TbPGK inh=10µM*;Pol kappa inh-2=12*
CCC1=NN2C(=N)/C(=C\c3ccc(OCc4cc(=O)n5nc(CC)sc5n4)c(OC)c3)C(=O)N=C2S1,?,8.9µM*,50µM*,32µM*,4.5µM*,-32%[11.6 µM],19*,17*,38*,
CC(OC(=O)/C(C#N)=C/c1ccc(N(C)C)cc1)C(=O)N(C)c1ccccc1 (configuration not stated),50µM*,79µM*,50µM*,79µM*,/,56µM*,24*,34*,38*,
COc1ccc(/C=C/C(=O)NC(=S)Nc2cc([N+](=O)[O-])ccc2O)cc1OC,16µM*,25µM*,22µM*,?,18µM*,-12%[11.6 µM],75*,30*,60*,
O=C(NCCc1nc2ccccc2n1CCOc1ccccc1)C1CCCCC1,-4%,/,0%,-16%,/,/,/,/,/,
